The target in assay [1] is T1, Ephrin type-B receptor 2 (Homo sapiens) (UniProt P29323).
T1 sequence (whole entry): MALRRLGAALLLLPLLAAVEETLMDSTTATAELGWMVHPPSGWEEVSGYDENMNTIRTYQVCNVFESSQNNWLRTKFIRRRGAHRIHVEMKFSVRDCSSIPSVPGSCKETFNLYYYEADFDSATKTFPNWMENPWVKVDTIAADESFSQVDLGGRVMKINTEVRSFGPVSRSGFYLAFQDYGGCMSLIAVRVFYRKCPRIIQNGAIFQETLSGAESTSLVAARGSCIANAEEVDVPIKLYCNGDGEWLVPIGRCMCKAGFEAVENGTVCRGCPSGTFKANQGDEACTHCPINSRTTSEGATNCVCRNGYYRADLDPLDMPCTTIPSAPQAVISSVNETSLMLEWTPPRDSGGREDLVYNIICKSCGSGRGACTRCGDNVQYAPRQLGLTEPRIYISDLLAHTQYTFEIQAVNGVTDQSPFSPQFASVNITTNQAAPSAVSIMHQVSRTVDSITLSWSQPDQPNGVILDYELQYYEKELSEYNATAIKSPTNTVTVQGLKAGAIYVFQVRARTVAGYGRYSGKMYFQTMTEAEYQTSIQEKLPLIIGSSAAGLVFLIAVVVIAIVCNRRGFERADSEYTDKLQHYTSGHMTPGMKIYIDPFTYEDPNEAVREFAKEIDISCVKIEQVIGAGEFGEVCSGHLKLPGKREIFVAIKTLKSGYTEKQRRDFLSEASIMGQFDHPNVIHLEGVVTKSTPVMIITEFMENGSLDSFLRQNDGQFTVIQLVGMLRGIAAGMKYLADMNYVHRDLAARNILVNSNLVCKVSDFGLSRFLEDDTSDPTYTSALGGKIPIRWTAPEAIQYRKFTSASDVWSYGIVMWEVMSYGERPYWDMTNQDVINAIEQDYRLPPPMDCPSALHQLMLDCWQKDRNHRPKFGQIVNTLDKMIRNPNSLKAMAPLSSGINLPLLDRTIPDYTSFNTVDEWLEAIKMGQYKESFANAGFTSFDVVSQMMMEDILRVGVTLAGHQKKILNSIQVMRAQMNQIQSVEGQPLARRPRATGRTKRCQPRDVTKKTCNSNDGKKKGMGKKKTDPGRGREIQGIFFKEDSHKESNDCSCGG
The note with it: at 1 µM.

Assay [2] deals with T2, Ephrin type-B receptor 3 (Homo sapiens) (UniProt P54753).
T2 sequence (whole entry): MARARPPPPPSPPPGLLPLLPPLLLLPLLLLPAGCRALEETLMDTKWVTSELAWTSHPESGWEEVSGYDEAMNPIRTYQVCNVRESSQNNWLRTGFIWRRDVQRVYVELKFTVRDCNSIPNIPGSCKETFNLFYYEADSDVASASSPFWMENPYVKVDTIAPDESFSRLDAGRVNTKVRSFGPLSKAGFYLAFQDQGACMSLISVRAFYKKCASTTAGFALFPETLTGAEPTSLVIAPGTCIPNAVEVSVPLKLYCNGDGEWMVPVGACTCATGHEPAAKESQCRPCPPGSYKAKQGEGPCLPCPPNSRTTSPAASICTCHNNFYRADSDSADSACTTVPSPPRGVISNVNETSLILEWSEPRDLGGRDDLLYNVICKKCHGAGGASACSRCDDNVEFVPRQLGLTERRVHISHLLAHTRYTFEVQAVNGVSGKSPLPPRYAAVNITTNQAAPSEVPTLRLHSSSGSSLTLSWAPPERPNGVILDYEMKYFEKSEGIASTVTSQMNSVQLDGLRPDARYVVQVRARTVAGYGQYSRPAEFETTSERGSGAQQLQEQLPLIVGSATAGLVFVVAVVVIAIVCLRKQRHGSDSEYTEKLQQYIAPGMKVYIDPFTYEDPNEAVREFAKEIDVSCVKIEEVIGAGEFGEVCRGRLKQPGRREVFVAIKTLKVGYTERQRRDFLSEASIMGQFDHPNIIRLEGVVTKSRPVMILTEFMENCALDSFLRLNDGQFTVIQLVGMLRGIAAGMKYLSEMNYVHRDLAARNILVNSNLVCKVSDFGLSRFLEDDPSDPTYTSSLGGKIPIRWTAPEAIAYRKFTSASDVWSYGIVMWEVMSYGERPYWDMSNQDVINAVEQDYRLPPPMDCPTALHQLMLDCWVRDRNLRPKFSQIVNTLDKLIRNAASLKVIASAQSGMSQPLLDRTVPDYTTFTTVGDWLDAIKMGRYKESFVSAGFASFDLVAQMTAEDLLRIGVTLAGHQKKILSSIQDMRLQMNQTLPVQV
The note with it: at 0.1 µM.

The target in assay [3] is T2, Ephrin type-B receptor 3 (Homo sapiens). The note with it: at 1 µM.
For assay [4], the target named is T3, Ephrin type-B receptor 4 (Homo sapiens) (UniProt P54760).
T3 sequence (whole entry): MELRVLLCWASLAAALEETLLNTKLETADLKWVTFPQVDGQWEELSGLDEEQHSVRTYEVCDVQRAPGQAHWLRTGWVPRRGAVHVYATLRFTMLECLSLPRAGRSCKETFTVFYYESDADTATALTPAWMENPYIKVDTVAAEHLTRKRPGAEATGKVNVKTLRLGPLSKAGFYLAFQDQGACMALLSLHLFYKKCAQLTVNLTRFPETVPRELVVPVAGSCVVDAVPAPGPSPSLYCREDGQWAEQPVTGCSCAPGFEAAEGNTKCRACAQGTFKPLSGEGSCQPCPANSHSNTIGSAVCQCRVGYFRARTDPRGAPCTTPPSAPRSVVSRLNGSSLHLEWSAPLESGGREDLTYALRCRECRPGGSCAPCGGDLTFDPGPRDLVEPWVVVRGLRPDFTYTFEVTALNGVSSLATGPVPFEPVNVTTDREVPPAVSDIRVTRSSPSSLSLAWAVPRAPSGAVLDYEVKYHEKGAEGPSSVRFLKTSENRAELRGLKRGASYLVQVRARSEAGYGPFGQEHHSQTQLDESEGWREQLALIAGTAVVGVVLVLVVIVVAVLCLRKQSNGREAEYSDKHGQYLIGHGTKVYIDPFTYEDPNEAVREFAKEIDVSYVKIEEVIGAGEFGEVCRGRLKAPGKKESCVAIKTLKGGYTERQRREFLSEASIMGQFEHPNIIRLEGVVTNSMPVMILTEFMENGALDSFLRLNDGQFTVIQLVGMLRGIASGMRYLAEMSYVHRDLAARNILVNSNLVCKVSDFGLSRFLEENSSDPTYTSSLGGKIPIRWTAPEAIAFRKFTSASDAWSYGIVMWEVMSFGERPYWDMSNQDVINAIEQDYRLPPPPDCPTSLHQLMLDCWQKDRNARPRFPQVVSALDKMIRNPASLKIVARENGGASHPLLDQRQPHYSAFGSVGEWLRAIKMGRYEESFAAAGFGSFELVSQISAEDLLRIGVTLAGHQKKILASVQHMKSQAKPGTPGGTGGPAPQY
The settings on record: at 0.1 µM.

Assay [5] concerns the target T3, Ephrin type-B receptor 4 (Homo sapiens). The note with it: at 1 µM.
Assay [6] concerns the target Receptor tyrosine-protein kinase erbB-2 (Homo sapiens) (UniProt P04626). The settings on record: at 0.1 µM.
Assay [7] has the same target. The settings on record: at 1 µM.
In assay [8] the target is Receptor tyrosine-protein kinase erbB-4 (Homo sapiens) (UniProt Q15303). The settings on record: at 0.1 µM.
For assay [9] the target is unchanged. The note with it: at 1 µM.
The target of assay [10] is Tyrosine-protein kinase Fer (Homo sapiens) (UniProt P16591). The note with it: at 0.1 µM.
Tyrosine-protein kinase Fer (Homo sapiens), sequence (P16591 whole entry, looked up): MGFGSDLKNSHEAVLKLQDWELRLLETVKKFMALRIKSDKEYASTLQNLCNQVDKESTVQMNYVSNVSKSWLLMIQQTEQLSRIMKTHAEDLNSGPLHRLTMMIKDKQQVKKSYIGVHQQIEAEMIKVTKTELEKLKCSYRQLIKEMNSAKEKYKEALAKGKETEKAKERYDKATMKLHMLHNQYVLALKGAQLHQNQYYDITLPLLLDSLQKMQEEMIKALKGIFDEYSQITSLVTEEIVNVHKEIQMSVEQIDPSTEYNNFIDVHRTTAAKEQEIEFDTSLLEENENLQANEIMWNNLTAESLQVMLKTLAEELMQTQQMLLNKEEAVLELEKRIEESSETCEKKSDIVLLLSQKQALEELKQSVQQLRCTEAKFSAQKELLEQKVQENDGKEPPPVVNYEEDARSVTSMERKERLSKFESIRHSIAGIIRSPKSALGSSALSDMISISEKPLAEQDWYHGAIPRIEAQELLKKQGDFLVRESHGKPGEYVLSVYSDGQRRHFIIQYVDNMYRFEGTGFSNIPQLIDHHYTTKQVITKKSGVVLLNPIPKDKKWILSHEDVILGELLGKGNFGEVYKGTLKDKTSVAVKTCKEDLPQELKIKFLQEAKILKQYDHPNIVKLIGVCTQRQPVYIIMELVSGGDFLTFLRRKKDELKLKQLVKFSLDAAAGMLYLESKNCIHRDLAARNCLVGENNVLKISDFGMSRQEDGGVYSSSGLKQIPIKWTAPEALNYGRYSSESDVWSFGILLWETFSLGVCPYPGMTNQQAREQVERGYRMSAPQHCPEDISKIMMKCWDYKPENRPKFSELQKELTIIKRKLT
Assay [11] shares this target. The settings on record: at 1 µM.
The target in assay [12] is Tyrosine-protein kinase Fes/Fps (Homo sapiens) (UniProt P07332). The settings on record: at 0.1 µM.
Tyrosine-protein kinase Fes/Fps (Homo sapiens), sequence (P07332 whole entry): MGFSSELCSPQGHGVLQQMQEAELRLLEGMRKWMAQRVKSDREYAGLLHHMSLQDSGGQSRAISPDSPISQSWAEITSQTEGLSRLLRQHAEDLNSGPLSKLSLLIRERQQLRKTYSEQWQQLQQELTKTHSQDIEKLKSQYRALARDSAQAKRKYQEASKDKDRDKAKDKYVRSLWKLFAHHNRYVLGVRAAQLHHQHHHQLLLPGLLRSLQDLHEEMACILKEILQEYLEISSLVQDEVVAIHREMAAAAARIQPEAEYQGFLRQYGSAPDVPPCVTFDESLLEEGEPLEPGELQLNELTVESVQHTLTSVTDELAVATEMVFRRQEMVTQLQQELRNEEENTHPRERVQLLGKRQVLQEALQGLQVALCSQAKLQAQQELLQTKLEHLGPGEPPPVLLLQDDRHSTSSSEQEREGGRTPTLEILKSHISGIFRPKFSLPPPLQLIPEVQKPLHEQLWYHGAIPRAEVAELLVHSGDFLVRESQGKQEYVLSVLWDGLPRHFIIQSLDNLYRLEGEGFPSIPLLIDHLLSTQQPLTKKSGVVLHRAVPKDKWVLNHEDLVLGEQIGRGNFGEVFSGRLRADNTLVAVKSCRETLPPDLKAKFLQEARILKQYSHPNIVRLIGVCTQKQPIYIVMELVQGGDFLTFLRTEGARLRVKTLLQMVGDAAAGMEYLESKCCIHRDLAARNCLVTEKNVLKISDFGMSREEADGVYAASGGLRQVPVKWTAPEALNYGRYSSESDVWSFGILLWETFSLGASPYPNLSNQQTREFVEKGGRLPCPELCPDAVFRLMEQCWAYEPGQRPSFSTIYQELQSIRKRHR
The target is the same in assay [13]. The note with it: at 1 µM.
Assay [14] concerns the target Fibroblast growth factor receptor 1 (Homo sapiens) (UniProt P11362). The settings on record: at 0.1 µM.
For assay [15] the target is unchanged. The settings on record: at 1 µM.
Assay [16] concerns the target Fibroblast growth factor receptor 2 (Homo sapiens) (UniProt P21802). The settings on record: at 0.1 µM.
The target is the same in assay [17]. The note with it: at 1 µM.
The target in assay [18] is Fibroblast growth factor receptor 3 (Homo sapiens) (UniProt P22607). The settings on record: at 0.1 µM.
Fibroblast growth factor receptor 3 (Homo sapiens), sequence (P22607 23-806 limits assumed): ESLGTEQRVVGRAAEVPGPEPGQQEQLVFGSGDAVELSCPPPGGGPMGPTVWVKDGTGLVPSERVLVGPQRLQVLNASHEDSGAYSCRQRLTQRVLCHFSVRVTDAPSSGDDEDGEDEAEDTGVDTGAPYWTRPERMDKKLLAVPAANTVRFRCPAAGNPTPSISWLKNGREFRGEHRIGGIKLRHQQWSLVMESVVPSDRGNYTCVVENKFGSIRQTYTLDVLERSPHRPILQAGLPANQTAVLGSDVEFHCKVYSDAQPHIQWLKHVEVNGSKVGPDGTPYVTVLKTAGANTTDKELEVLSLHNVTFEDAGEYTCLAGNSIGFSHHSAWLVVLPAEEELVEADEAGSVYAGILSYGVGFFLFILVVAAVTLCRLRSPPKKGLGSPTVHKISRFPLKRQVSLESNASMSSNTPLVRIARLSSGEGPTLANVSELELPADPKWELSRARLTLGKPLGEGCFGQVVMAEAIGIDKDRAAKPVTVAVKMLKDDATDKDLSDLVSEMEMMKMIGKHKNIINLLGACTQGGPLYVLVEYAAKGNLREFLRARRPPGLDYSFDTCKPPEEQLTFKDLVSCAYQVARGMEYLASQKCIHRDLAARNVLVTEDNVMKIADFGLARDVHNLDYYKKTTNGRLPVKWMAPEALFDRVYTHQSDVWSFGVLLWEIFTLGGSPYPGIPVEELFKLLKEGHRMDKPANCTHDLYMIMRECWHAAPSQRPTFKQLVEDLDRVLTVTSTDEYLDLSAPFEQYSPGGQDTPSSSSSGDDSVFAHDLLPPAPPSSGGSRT
Assay [19] has the same target. The settings on record: at 1 µM.
For assay [20], the target named is Fibroblast growth factor receptor 4 (Homo sapiens) (UniProt P22455). The settings on record: at 0.1 µM.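 Further: values are mean percent inhibition of FGFR4.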

Receptor tyrosine-protein kinase erbB-2 (Homo sapiens), sequence (P04626 whole entry): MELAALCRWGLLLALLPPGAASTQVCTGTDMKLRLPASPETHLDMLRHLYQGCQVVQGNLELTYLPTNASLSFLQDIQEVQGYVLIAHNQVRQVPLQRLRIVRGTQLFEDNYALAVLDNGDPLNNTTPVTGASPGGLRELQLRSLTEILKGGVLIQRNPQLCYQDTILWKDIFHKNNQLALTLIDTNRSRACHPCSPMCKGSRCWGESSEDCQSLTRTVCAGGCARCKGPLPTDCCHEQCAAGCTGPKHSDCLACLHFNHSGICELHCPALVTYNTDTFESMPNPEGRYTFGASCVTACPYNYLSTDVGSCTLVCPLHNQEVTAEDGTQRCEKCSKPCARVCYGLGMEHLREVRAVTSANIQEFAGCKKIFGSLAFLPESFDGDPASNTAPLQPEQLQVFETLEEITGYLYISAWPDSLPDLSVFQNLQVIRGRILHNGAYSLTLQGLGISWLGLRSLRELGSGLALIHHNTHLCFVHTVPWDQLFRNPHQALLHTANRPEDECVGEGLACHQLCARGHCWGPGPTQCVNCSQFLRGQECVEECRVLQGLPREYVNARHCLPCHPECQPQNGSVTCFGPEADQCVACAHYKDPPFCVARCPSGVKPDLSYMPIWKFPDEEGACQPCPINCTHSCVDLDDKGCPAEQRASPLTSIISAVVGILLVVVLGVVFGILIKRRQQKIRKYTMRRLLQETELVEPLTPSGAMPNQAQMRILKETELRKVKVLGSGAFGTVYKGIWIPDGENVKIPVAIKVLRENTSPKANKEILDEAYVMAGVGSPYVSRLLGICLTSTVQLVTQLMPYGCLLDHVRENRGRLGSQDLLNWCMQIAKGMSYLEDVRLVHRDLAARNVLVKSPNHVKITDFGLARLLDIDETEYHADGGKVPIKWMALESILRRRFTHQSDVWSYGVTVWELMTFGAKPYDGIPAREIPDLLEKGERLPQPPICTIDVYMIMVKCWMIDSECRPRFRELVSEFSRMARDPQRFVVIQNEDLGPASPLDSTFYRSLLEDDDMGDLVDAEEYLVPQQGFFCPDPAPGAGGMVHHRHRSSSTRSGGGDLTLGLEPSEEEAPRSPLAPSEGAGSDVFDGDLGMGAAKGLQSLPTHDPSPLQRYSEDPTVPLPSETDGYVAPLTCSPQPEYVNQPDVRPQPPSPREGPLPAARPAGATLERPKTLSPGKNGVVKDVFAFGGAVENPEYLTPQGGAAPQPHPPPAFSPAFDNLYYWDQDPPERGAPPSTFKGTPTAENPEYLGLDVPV
Fibroblast growth factor receptor 1 (Homo sapiens), sequence (P11362 22-822 limits assumed): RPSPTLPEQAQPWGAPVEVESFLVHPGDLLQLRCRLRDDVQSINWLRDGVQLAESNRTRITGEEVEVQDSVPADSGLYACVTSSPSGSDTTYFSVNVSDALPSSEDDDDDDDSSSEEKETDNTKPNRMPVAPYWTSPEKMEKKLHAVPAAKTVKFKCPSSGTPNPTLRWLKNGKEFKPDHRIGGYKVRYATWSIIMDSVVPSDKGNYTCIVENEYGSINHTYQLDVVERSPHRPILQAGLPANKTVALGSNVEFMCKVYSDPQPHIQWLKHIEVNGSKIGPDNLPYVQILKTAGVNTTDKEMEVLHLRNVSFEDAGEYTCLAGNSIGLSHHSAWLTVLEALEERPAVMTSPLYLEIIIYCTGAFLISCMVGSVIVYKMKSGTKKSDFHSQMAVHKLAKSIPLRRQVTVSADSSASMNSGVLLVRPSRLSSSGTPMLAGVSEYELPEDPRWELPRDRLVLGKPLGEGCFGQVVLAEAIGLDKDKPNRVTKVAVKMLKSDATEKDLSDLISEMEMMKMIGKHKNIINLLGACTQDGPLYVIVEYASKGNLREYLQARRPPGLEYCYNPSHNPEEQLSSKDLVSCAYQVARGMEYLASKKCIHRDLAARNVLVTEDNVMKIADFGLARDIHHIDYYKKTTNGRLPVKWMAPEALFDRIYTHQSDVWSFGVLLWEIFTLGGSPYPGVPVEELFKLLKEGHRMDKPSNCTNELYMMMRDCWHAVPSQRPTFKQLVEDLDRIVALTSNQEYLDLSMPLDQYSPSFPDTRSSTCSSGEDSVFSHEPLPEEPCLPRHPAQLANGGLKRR

The inhibition is the change of the read-out against control, counted positive when it falls. In the case of `CN(C)c1ccc2c(c1)/C(=C/Nc1ccc(S(N)(=O)=O)cc1)C(=O)N2`, the inhibition in assay [1] came to 5.77%; in assay [2], 4.11%; in [3], 1.83%; in [4], 2.11%; in assay [5], 3.08%; in [6], 0.32%. The inhibition in [7] was found to be 3.44%; in assay [8], 4.88%; in assay [9], 7.65%; in assay [10] it was 2.36%; in assay [11], 8.18%; in assay [12], 0.6%. In addition, the inhibition in assay [13] was found to be 0.4%; in assay [14], 3.54%; in [15], 15.3%; in assay [16] it was 5.56%; in [17] it was 31.6%; in assay [18], 7.1%. In addition, the inhibition worked out at 29.6% in assay [19] and 1.99% in assay [20].
Turning to `COC(=O)Nc1nc2ccc(Sc3ccc(NC(=O)Nc4cc(C(F)(F)F)ccc4F)cc3)cc2[nH]1`, the inhibition in assay [1] turned out to be 79.9%; in assay [2] it was 3.25%; in assay [3] it was 11.3%; in assay [4] it was 6.3%; in assay [5], 57.2%; in [6], 0.24%. The inhibition in assay [7] is 1.41%; in assay [8], 1.95%; in [10], 1.93%; in assay [11] it was 1.11%; in assay [12], 0.33%; in [13], -0.58%. Moreover, the inhibition is -1.07% in [14]; -3.15% in assay [15]; 0.25% in assay [16]; 4% in assay [17]; 2.1% in assay [18]; 2.77% in assay [19]. The inhibition in assay [20] was determined as 3.12%.
Turning to `FC(F)(F)c1cccc(Nc2nccc(-c3cnn4nc(-c5ccccc5)ccc34)n2)c1`, the inhibition in [1] is 6.85%; in [2], 5.37%; in assay [3] it was 2.32%; in [4] it was -0.91%; in assay [5], 0.74%; in [6], 2.98%. Besides, the inhibition is 2.21% in [7]; 7% in assay [8]; 8.48% in assay [9]; -2.66% in assay [10]; 4.03% in [11]; 1.27% in assay [12]. Further, the inhibition was 2.38% in assay [13]; -1.25% in assay [14]; -0.07% in assay [15]; 1.56% in assay [16]; 3.34% in assay [17]; 1.31% in assay [18]. The inhibition in assay [19] was 2.97%; in assay [20] it was -0.29%.
Consider `COc1ccc2cc(-c3c(-c4ccncc4)nc(-c4ccc([S+](C)[O-])cc4C)n3C)ccc2c1` (centres undefined), for which the inhibition was found to be 19.7% in assay [1]; 4.06% in assay [2]; 14.6% in assay [3]; 4.17% in assay [4]; 22.5% in [5]; 1.42% in [6]. The inhibition is 5.05% in assay [7]; 9.39% in assay [8]; 37.1% in assay [9]; 1.31% in [10]; 3.2% in assay [11]; -0.52% in assay [12]. Moreover, the inhibition in assay [13] was -1.2%; in assay [14], -0.12%; in [15] it was 2.93%; in [16] it was -0.56%; in assay [17] it was 2.09%; in assay [18], 1.3%. For the same compound, the inhibition in assay [19] worked out at 3.02%; in [20], 2.92%.
